Test results as given in PubChem BioAssay (Tox21).
Inconclusive results are not listed. The source made the active and inactive calls. The call rests on the fitted dose curve.

Assay: qHTS assay to identify small molecule agonists of the AP-1 signaling pathway (AID 1159526)
Conditions: ME-180 (cervical carcinoma) AP-1-bla reporter, beta-lactamase FRET ratio, 5 h; series mostly up to 76.8 µM; activation: at the top concentration
On the % scale 0 is the no-effect control and ±100 the full control effect; potency means the concentration at half of the fitted maximal effect.

**Q.** With `COc1ccccc1N1CCN(CC(O)COc2cc(OC)c(OC)c(OC)c2)CC1` (centres undefined) as the compound, how does the “activation” value read?
**A.** -4.02% [at 35.3 µM] (inactive)

**Q.** With `CC(=O)O[C@@H]1CC2C3CCc4cc(OC(=O)c5ccccc5)ccc4C3CCC2(C)[C@H]1OC(C)=O` (some centres undefined) as the compound, how does the “activation” value read?
**A.** -0.543% [at 35.3 µM] (inactive)

**Q.** With `C/C=C(\C)C=O` as the compound, how does the “activation” value read?
**A.** 1.45% (inactive)

**Q.** Which “activation” value does the source give for `CCCCCCCCCCCCCCBr` here?
**A.** 4.37% (inactive)

**Q.** Which “activation” value does the source give for `NNC(=O)CCCCC(=O)NN` here?
**A.** 4.88% (inactive)

**Q.** Which “activation” value does the source give for `Nc1nc(Cl)cc(Cl)n1` here?
**A.** 4.85% (inactive)

**Q.** With `C=CCON/C(CCC)=C1\C(=O)CC(C)(C)C(C(=O)OC)=C1O` as the compound, how does the “activation” value read?
**A.** -5.94% (inactive)

**Q.** Which “activation” value does the source give for `CCCCOCCCC` here?
**A.** 2.4% (inactive)

**Q.** Which “activation” value does the source give for `CCCC(C)C(O)CC` (centres undefined) here?
**A.** -1.08% (inactive)

**Q.** With `Cc1cc(C)c(N)c(Cl)c1` as the compound, how does the “activation” value read?
**A.** -2.77% (inactive)

**Q.** Which “activation” value does the source give for `CC(C)(C)OC(=O)c1ccccc1C(=O)O` here?
**A.** -5.56% (inactive)

**Q.** Which “activation” value does the source give for `C=CC(=O)OCC[N+](C)(C)C` here?
**A.** 13.8% (inactive)

**Q.** Which “activation” value does the source give for `CC/C=C\CCOC(=O)c1ccccc1` here?
**A.** -1.28% (inactive)

**Q.** With `O=P(O)(O)C(O)(Cc1cccnc1)P(=O)(O)O` as the compound, how does the “activation” value read?
**A.** -8.31% [at 35.3 µM] (inactive)

**Q.** For `CCN1CCN(C(=O)N[C@@H](C(=O)N[C@@H]2C(=O)N3[C@@H]2SC(C)(C)[C@H]3C(=O)O)c2ccccc2)C(=O)C1=O`, which “activation” value is on record?
**A.** -0.226% [at 35.3 µM] (inactive)

**Q.** With `COC(=O)N/N=C/c1c[n+]([O-])c2ccccc2[n+]1[O-]` as the compound, how does the “activation” value read?
**A.** 0.343% [at 35.3 µM] (inactive)

**Q.** For `CCCCCCCCCCCCCCCC(=O)OC`, which activation is on record?
**A.** 17.1% [at 15.8 µM] (inactive)

**Q.** For `Cc1ccccc1C#N`, which “activation” value is on record?
**A.** -0.478% (inactive)

**Q.** Which “activation” value does the source give for `C[C@H]1COc2c(C3(N)CC3)c(F)cc3c(=O)c(C(=O)O)cn1c23` here?
**A.** 3.85% [at 35.3 µM] (inactive)

**Q.** For `CC(C)=CCC/C(C)=C\C#N`, which “activation” value is on record?
**A.** 1.06% (inactive)

**Q.** Which “activation” value does the source give for `N#CC1(N)CCCCC1` here?
**A.** -0.0494% (inactive)

**Q.** With `NCC1CCC(C(=O)Oc2ccc(CCC(=O)O)cc2)CC1` (centres undefined) as the compound, how does the “activation” value read?
**A.** -2.22% [at 35.3 µM] (inactive)

**Q.** For `O=S(=O)(O)CC(O)CCl` (centres undefined), which “activation” value is on record?
**A.** -1.37% (inactive)

**Q.** For `CCCCCCCCCCCCCCCC/C=C/C1CC(=O)OC1=O` (centres undefined), which Potency is on record?
**A.** 16.9 µM (active)
